Source: PubChem BioAssay (NCI)
The panel holds about 83,000 compounds, 20% with a hit somewhere; the sample as a whole holds those more often.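 Values shown are percent growth following 48 h exposure of cells in 96-well plates to a single concentration of compound; below 10 was considered active.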 Values without a mark were called inactive. Activity calls are given as the source filed them.

System: U251 CNS
Test: NCI-60 one-dose screen, 48 h (100 = growth as untreated, 0 = no growth, -100 = all killed)
Conditions: 10 µM unless noted
Protocol: Growth inhibition of the U251 human tumor cell line is measured as a screen for anti-cancer activity. Cells are grown in 96 well plates and exposed to the test compound for 48 hours. Compounds are tested at a single concentration, which is 10^-5 M for most compounds. The reported endpoint is percent growth (GI% or GIPRCNT), where numbers from 0 - 100% represent growth inhibition, and numbers from -100% - 0 represent cell death. For example, a value of 40 represents 60% growth inhibition. A value of 0 means no net growth occurred over the course of the experiment. A value of -40 indicates 40% of cells at the beginning of the experiment died by the end of the experiment. A value of -100 means all cells are dead at the end of the experiment.
NCI-60 Human Tumor Cell Lines Screen was performed using the standard one-dose NCI protocol, which is described in more detail at https://dtp.cancer.gov/discovery_development/nci-60/default.htm.
Compounds with GIPRCNT values below 10 were considered active. Activity score was based on GIPRCNT using the following formula: […]
Score is 0 for GIPRCNT values of 100 or above, 50 for GIPRCNT values of 0, and 100 for GIPRCNT values of -100.

First: CCOC(=O)c1c(C)nc2c(c1N)C(=O)C(=O)N2CCc1ccc(OC)c(OC)c1
Second: COC(=O)c1cc(-c2ccc(OC)c(OC)c2)[nH]c1N/N=C/c1c(Cl)cccc1Cl
The growth of the first is higher: 57.7% for the first, 30.2% for the second.

Compared with `Cn1ccnc1C(=O)/C=C/c1ccc(C(=O)Nc2ccccc2F)cc1`, `O=C(/C=C\c1ccc(O)c(O)c1)c1ccccc1O` is higher in growth: 10.5% for the first, 69% for the second.

Compared with `COc1nc2ccccc2cc1/C=C1/C=C(c2ccccc2)NC1=O`, `O=c1ccc2nc(-c3ccccc3)nn(-c3ccccn3)c-2c1` is higher in growth: 31% for the first, 94.4% for the second.

First: Cc1c(-c2cnc3ccc(Cl)cc3c2C(=O)O)nnn1-c1ccc(Cl)cc1
Second: CC(=O)c1ccc(Nc2nccc(-c3ccc(Cl)cc3)n2)cc1
The growth of the first is higher: 97.3% for the first, 78.4% for the second.

First: CC1=C(C(=O)OCc2ccccc2)C(c2ccc3c(c2)OCO3)n2c(nc3ccccc32)N1 (stereo not given)
Second: C(=N\Nc1nnc2n1N=C(c1ccccc1)CS2)/c1ccc(OCc2ccccc2)cc1
The growth of the first is lower: 36.3% for the first, 97.6% for the second.

First: O=C(Nc1ncc(Cc2cc(C(F)(F)F)ccc2Cl)s1)C(=S)N1CCOCC1
Second: O=C(COc1ccc(/C=C2\Oc3ccccc3C2=O)cc1)Nc1nccs1
The growth of the first is lower: 90.3% for the first, 90.9% for the second.

First: CCN1CCN(c2nc(NNC(=O)c3ccc(OC)cc3)nc(N3CCN(C(c4ccccc4)c4ccccc4)CC3)n2)CC1
Second: COc1cc(C(=O)c2c(-c3ccccc3)oc3ccccc23)cc(OC)c1O
The growth of the first is higher: 39.5% for the first, 25.6% for the second.

Compared with `Cc1ccc2c(c1)CC(O)CC1C(=O)N(CCO)CC(=O)N21` (stereo not given), `Cc1ccc(C2(C)NC(=O)N(CC(=O)Nc3cccc(C)c3)C2=O)cc1` (stereo not given) is higher in growth: 95.4% for the first, 99.1% for the second.

First: Cc1cc2nc(C(Cl)Cl)nc(-c3ccccc3)n2n1
Second: N=C(N)c1ccc(-c2ccc(-c3ccccc3)s2)nc1
The growth of the first is lower: 36% for the first, 41.1% for the second.

First: COCCn1cc(-c2nc(-c3cc4cccnc4n3C)cs2)c2cc(OC)ccc21
Second: O=C1c2c(c3c4cccnc4[nH]c3c3ccc4ccccc4c23)C(=O)N1O
The growth of the first is higher: 59% for the first, 15.2% for the second.

Going from `O=C(Cn1cc(CSc2nc3ccccc3o2)nn1)Nc1ccc([N+](=O)[O-])cc1` to `O=C(Nc1ccc2[nH]ncc2c1)c1csc(Nc2ccccc2)n1`, the growth falls from 97.9% to 28.7%.

Compared with `CS(=O)(=O)c1cccc(Nc2ncc3cc(-c4ccccc4Cl)ccc3n2)c1`, `O=C1C(c2c(O)[nH]c3ncccc23)=Nc2ccccc21` is higher in growth: 16.6% for the first, 88.2% for the second.

First: C1=C2CCCC3=Cc4ccccc4OC23Oc2ccccc21
Second: O=C1C=CC2(O)OC(c3ccccc3)CC(=O)C2=C1O (stereo not given)
The growth of the first is lower: 26.5% for the first, 74.9% for the second.

Compared with `O=C(O)c1cc2ccccc2s1`, `O=C(Oc1ccccc1)c1cc(O)c(O)c(O)c1` is lower in growth: 95.9% for the first, 54.8% for the second.

Compared with `C#CCOc1ccc(C2=NN(CCCC)C3N=C(Cl)c4ncn(CCCC)c4N23)cc1OCC#C` (stereo not given), `N#Cc1c(-c2ccc(F)cc2)cc(-c2cccc(Cl)c2)[nH]c1=O` is lower in growth: 79.6% for the first, 39.5% for the second.

First: Clc1nc(N2CCC[N+]3(CC2)CC[N+]2(CCCNCC2)CC3)nc(N2CCC[N+]3(CC2)CC[N+]2(CCCNCC2)CC3)n1 (stereo not given)
Second: CN(C)CCCN(CCC1CCCCC1)CCC1CCCCC1
The growth of the first is higher: 91.7% for the first, 12.3% for the second.

First: CN(CCNc1ccc(C(=N)N)cc1)c1ccc(C(=N)N)cc1
Second: N#CSCc1cc(Cl)c(CSC#N)cc1Cl
The growth of the first is lower: 81.2% for the first, 106% for the second.

`C=C(c1ccc(OC)c(/C=C/C(=O)c2cc(OC)c(OC)c(OC)c2)c1)c1cc(OC)c(OC)c(OC)c1` was tested, and the growth was -49.3% (active).
`Oc1ccc(Cc2ccc(O)c3ncccc23)c2cccnc12` was tested, and the growth was 6.14% (active).
In the case of `Cn1ccnc1C(=O)/C=C/c1ccc(C(=O)Nc2c(F)c(F)c(F)c(F)c2F)cc1`, the growth is reported as -48.9% (active).
For `Cn1cc(-c2nc(-c3c[nH]c4ccncc34)cs2)c2cc(F)ccc21`, the growth was -89.1% (active).
For `CC1(C)CCC[C@]23C(=O)O[C@](O)(C(=O)C4=C[C@@](C)(/C=C/CCCc5ccc6ccc7cccc8ccc5c6c78)CC[C@@]42O)[C@@H]13`, the growth was -85.5% (active).
In the case of `O=C(N/N=C/c1ccccc1Cl)c1ccccc1Nc1ccnc(C(F)(F)F)c1`, the growth is reported as 3.95% (active).
